# Results as given in PubChem BioAssay (NCI).
# Where “and” joins values, the source holds several entries; their conditions need not be identical. Equal values may be shown once. About 83,000 compounds went through this panel and 20% of them were active in at least one assay; those are over-represented in the sample as a whole.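 A percent growth of 40 corresponds to 60% growth inhibition; 0 means no net growth; -100 means all cells died. Active threshold: below 10.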 Calls of active or inactive are those of the source.
# Columns and labels:
# Test in all cases: NCI-60 one-dose screen, 48 h (100 = growth as untreated, 0 = no growth, -100 = all killed)
# T-47D breast = test system: T-47D breast
# MDA-MB-435 melanoma = test system: MDA-MB-435 melanoma
# SW-620 colon = test system: SW-620 colon
# MCF7 breast = test system: MCF7 breast
# HCT-116 colon = test system: HCT-116 colon
# HCC-2998 colon = test system: HCC-2998 colon
# KM12 colon = test system: KM12 colon
# BT-549 breast = settings: 10 µM
smiles,measurement,setting,value
CC[N+](CC)=c1ccc2nc3c(cc(N)c4ccccc43)oc-2c1,growth,T-47D breast; 10 µM,-44% (active)
same,growth,MDA-MB-435 melanoma; 10 µM,-82.2% (active)
same,growth,SW-620 colon; 10 µM,-25.2% (active)
same,growth,MCF7 breast; 10 µM,-46.3% (active)
same,growth,HCT-116 colon; 10 µM,-27.1% (active)
same,growth,HCC-2998 colon; 10 µM,-78% (active)
same,growth,KM12 colon; 10 µM,-44.2% (active)
COc1cccc2c1C(=O)c1c(O)c3c(c(O)c1C2=O)C[C@@](O)(C(C)=O)C[C@@H]3OC1CC(N)C(O)C(C)O1 (some centres undefined),growth,T-47D breast; 10 µM,-16.3% (active)
same,growth,MDA-MB-435 melanoma; 10 µM,-87.2% (active)
same,growth,SW-620 colon; 10 µM,-3.91% (active)
same,growth,MCF7 breast; 10 µM,-9.83% (active)
same,growth,MCF7 breast; 50 µM,-90.1% (active) and -89.5% (active)
same,growth,HCT-116 colon; 10 µM,-37.5% (active)
same,growth,HCC-2998 colon; 10 µM,-86% (active)
same,growth,KM12 colon; 10 µM,-8.88% (active)
CCCCCCCCCCCCSC(=NC)NC,growth,T-47D breast; 10 µM,-7.65% (active) and 49.6% (inactive)
same,growth,BT-549 breast,45.3% (inactive) and 86.4% (inactive)
same,growth,MDA-MB-435 melanoma; 10 µM,-15.7% (active) and 43.4% (inactive)
same,growth,SW-620 colon; 10 µM,-25.5% (active) and 32.3% (inactive)
same,growth,MCF7 breast; 10 µM,-9.44% (active) and 22.6% (inactive)
same,growth,HCT-116 colon; 10 µM,1.94% (active) and 47.4% (inactive)
same,growth,HCC-2998 colon; 10 µM,-54.8% (active) and -34.7% (active)
same,growth,KM12 colon; 10 µM,17.1% (inactive) and 44.8% (inactive)
CCN(CC)c1ccc(NC(C(=O)c2ccccc2)c2ccccc2)cc1 (centres undefined),growth,T-47D breast; 10 µM,8.44% (active)
same,growth,BT-549 breast,2.75% (active)
same,growth,MDA-MB-435 melanoma; 10 µM,3.95% (active)
same,growth,SW-620 colon; 10 µM,6.54% (active)
same,growth,MCF7 breast; 10 µM,11.1% (inactive)
same,growth,HCT-116 colon; 10 µM,-19.6% (active)
same,growth,HCC-2998 colon; 10 µM,65.1% (inactive)
same,growth,KM12 colon; 10 µM,65.1% (inactive)
Cc1cc(O)c(C(C)C)cc1Cl,growth,T-47D breast; 10 µM,98.8% (inactive)
same,growth,BT-549 breast,111% (inactive)
same,growth,MDA-MB-435 melanoma; 10 µM,99.2% (inactive)
same,growth,SW-620 colon; 10 µM,105% (inactive)
same,growth,MCF7 breast; 10 µM,104% (inactive)
same,growth,HCT-116 colon; 10 µM,98.9% (inactive)
same,growth,HCC-2998 colon; 10 µM,101% (inactive)
same,growth,KM12 colon; 10 µM,112% (inactive)
CN(C)C(=S)SC(=S)N(C)C,growth,T-47D breast; 10 µM,67% (inactive) and 96.3% (inactive)
same,growth,BT-549 breast,109% (inactive) and 115% (inactive)
same,growth,MDA-MB-435 melanoma; 10 µM,94.6% (inactive) and 93% (inactive)
same,growth,SW-620 colon; 10 µM,102% (inactive) and 96% (inactive)
same,growth,MCF7 breast; 10 µM,35.3% (inactive) and 71.2% (inactive)
same,growth,HCT-116 colon; 10 µM,87% (inactive) and 67.7% (inactive)
same,growth,HCC-2998 colon; 10 µM,96.7% (inactive) and 107% (inactive)
same,growth,KM12 colon; 10 µM,110% (inactive) and 97.3% (inactive)
O=C(C(=Cc1ccccc1)C(=O)c1ccccc1)c1ccccc1,growth,T-47D breast; 10 µM,65.5% (inactive) and 74.7% (inactive)
same,growth,MDA-MB-435 melanoma; 10 µM,63.5% (inactive) and 104% (inactive)
same,growth,SW-620 colon; 10 µM,44.3% (inactive) and 84.4% (inactive)
same,growth,MCF7 breast; 10 µM,25.1% (inactive) and 89.3% (inactive)
same,growth,HCT-116 colon; 10 µM,18.3% (inactive) and 62.2% (inactive)
same,growth,HCC-2998 colon; 10 µM,92.4% (inactive) and 129% (inactive)
same,growth,KM12 colon; 10 µM,47.8% (inactive) and 88.9% (inactive)
O=C(/C=C/c1cccnc1)c1ccccc1,growth,T-47D breast; 10 µM,86.5% (inactive)
same,growth,MDA-MB-435 melanoma; 10 µM,80.2% (inactive)
same,growth,SW-620 colon; 10 µM,23% (inactive)
same,growth,MCF7 breast; 10 µM,26.1% (inactive)
same,growth,HCT-116 colon; 10 µM,21.1% (inactive)
same,growth,HCC-2998 colon; 10 µM,86% (inactive)
same,growth,KM12 colon; 10 µM,51.4% (inactive)
Clc1cc(Cl)c(Cl)nn1,growth,T-47D breast; 10 µM,79.3% (inactive)
same,growth,MDA-MB-435 melanoma; 10 µM,105% (inactive)
same,growth,SW-620 colon; 10 µM,107% (inactive)
same,growth,MCF7 breast; 10 µM,86.3% (inactive)
same,growth,HCT-116 colon; 10 µM,86.2% (inactive)
same,growth,HCC-2998 colon; 10 µM,119% (inactive)
same,growth,KM12 colon; 10 µM,105% (inactive)
Nc1c2ccccc2nc2ccccc12,growth,T-47D breast; 10 µM,13.3% (inactive) and 30.4% (inactive) and 32.3% (inactive)
same,growth,BT-549 breast,33.8% (inactive) and 69.9% (inactive) and 83.1% (inactive)
same,growth,MDA-MB-435 melanoma; 10 µM,6.39% (active) and 30% (inactive) and 48.5% (inactive)
same,growth,SW-620 colon; 10 µM,2.21% (active) and 14.3% (inactive) and 26.8% (inactive)
same,growth,MCF7 breast; 10 µM,2.34% (active) and 7.36% (active) and 9.98% (active)
same,growth,HCT-116 colon; 10 µM,7.6% (active) and 17.9% (inactive) and 18.2% (inactive)
same,growth,HCC-2998 colon; 10 µM,37.9% (inactive) and 24.7% (inactive) and 40.8% (inactive)
same,growth,KM12 colon; 10 µM,19.1% (inactive) and 46.2% (inactive)
COc1cccc2c1C(=O)c1c(O)c3c(c(O)c1C2=O)C[C@@](O)(C(=O)CO)C[C@@H]3OC1CC(N)C(O)C(C)O1 (some centres undefined),growth,T-47D breast; 0.0025 µM,90.7% (inactive)
same,growth,T-47D breast; 1 µM,13.2% (inactive)
same,growth,T-47D breast; 2.5 µM,39.5% (inactive)
same,growth,T-47D breast; 10 µM,-11.3% (active)
same,growth,MDA-MB-435 melanoma; 0.0025 µM,99% (inactive)
same,growth,MDA-MB-435 melanoma; 1 µM,50.1% (inactive)
same,growth,MDA-MB-435 melanoma; 2.5 µM,72.5% (inactive)
same,growth,MDA-MB-435 melanoma; 10 µM,-83.9% (active)
same,growth,SW-620 colon; 0.0025 µM,91.7% (inactive)
same,growth,SW-620 colon; 1 µM,-1.05% (active)
same,growth,SW-620 colon; 10 µM,1.93% (active)
same,growth,MCF7 breast; 0.0025 µM,71.4% (inactive)
same,growth,MCF7 breast; 1 µM,18.7% (inactive)
same,growth,MCF7 breast; 2.5 µM,7.74% (active)
same,growth,MCF7 breast; 10 µM,3.37% (active)
same,growth,HCT-116 colon; 0.0025 µM,76.1% (inactive)
same,growth,HCT-116 colon; 1 µM,8.95% (active)
same,growth,HCT-116 colon; 2.5 µM,28.1% (inactive)
same,growth,HCT-116 colon; 10 µM,2.8% (active)
same,growth,HCC-2998 colon; 0.0025 µM,84.7% (inactive)
same,growth,HCC-2998 colon; 1 µM,59.8% (inactive)
same,growth,HCC-2998 colon; 2.5 µM,-13.3% (active)
same,growth,HCC-2998 colon; 10 µM,-54.4% (active)
same,growth,KM12 colon; 0.0025 µM,93.1% (inactive)
same,growth,KM12 colon; 1 µM,32.1% (inactive)
same,growth,KM12 colon; 10 µM,4.23% (active)
Oc1ccc(N=Nc2ccccn2)c(O)c1,growth,T-47D breast; 10 µM,37.3% (inactive)
same,growth,MDA-MB-435 melanoma; 10 µM,32.5% (inactive)
same,growth,SW-620 colon; 10 µM,32.9% (inactive)
same,growth,MCF7 breast; 10 µM,14.5% (inactive)
same,growth,HCT-116 colon; 10 µM,18.7% (inactive)
same,growth,HCC-2998 colon; 10 µM,30% (inactive)
same,growth,KM12 colon; 10 µM,26.9% (inactive)
